Laboratory results taken from PubChem BioAssay (Tox21).
Inconclusive results are not listed. Activity calls are given as the source filed them. The call rests on the fitted dose curve.

assay: qHTS assay to identify small molecule agonists of the AP-1 signaling pathway - cell viability counter screen (AID 1159525); conditions: ME-180 (cervical carcinoma) AP-1-bla cells viability, ATP luminescence, 5 h; series mostly up to 76.8 µM; further: nearly all actives have a fitted effect of over 55% in size
From the text: National Center for Advancing Translational Sciences [NCATS]
NIH Chemical Genomics Center [NCGC]
U.S. Environmental Protection Agency [EPA]
National Institutes of Environmental Health Sciences [NIEHS]
National Toxicology Program [NTP]
U.S. Food and Drug Administration [FDA]
Activator protein-1 (AP-1), a transcription factor, plays an important role in tumor genesis by regulating genes involved in cell proliferation, differentiation, apoptosis, and angiogenesis. AP-1 activity is induced by a complex network of signaling pathways that involves extracellular signals, such as growth factors. The AP-1 protein complex formed from c-Fos and c-Jun binding to the AP-1 response element results in transcriptional activation of genes containing such elements within their promoter.
Low molecular weight molecules have been discovered and developed to modulate various components of these signaling pathways, for example, MAP kinase inhibitors. However, many points of pathway modulation remain untested due to the lack of chemical probes making this signaling locus of general interest.
Using a beta-lactamase reporter-gene under control of the AP-1 response element, a cell-based assay [CellSensor(TM) AP-1-bla ME-180 developed by Invitrogen Corp.] was used to measure EGF-induced signaling. The Tox21 10K library compounds were measured for their ability to positively modulate the action of EC50 EGF on reporter gene activity. Compounds were screened in a 15-pt titration series in 1536-well format. The cytotoxicity of the Tox21 compound library against this cell line was tested in parallel by measuring the intra cellular ATP content in the same wells.
Tox21 Assay Protocol Summary:
2500 cells/5uL in Opti-MEM medium containing 0.5% dialyzed FBS, 0.1 mM NEAA, 1 mM sodium pyruvate and 10 mM HEPES was dispensed into 1536-well black wall/clear bottom plates using a Multidrop dispenser and cells were cultured at 37 degrees Celsius overnight. Next day 23 nL of compounds dissolved in DMSO, positive controls or DMSO were delivered to each well using a pin tool. The plates were incubated at 37 degrees Celsius for 5 hours. 1 uL of LiveBLAzerTM B/G FRET substrate (Solution A+B+C+D) was added to each well using a Flying Reagent Dispenser. After incubated at room temperature for 2.5 hours the plates were measured on an EnVision plate reader at Excitation 405nm, Emission1=460nm and Emission 2=530nm. The %Activity was determined from the ratio of 460nm/530nm.
After the plates were read for Beta-Lactamase assay on Envision; 3 ul Cell Titer Glo (Promega) was added to measure the cytotoxicity and the plates were then incubated at RT in dark for 30 min. The luminescence was read on ViewLux (Perkin Elmer, Shelton, CT) using 6 sec exposure. ViewLux data was expressed as relative luminescence units.
For primary data analysis, raw plate reads for each titration point were first normalized relative to […] EGF control (100%) and DMSO only wells (basal, 0%).
For primary data analysis for viability assay, raw plate reads for each titration point were first normalized Tetra n-octyl ammonium bromide control (-100%) and DMSO (control, 100%).

| SMILES | outcome | viability change, negative = cytotoxic |
| --- | --- | --- |
| Oc1ccc(Nc2ccccc2)cc1 | inactive | – |
| C=CC(=C)CCCC(C)(C)OC(C)=O | inactive | – |
| CC#N | inactive | – |
| CCCCOC(=O)CCS | inactive | – |
| CCCCCCCCCCCCCCC[C@H](O)[C@@H](N)CO | inactive | – |
| Cc1cnc(C)c(C)n1 | inactive | – |
| CCCCCCCCCCCC[N+](C)(C)CCCS(=O)(=O)[O-] | inactive | – |
| O=S(=O)(c1ccccc1)c1ccc(Cl)cc1 | inactive | – |
| CC(C)C(=O)O | inactive | – |
| CCOC(=O)C(C)Oc1ccc(Oc2nc3ccc(Cl)cc3o2)cc1 (stereo not given) | inactive | – |
| CCCC1C(CC)=CC(CC)=CN1c1ccccc1 (stereo not given) | inactive | – |
| CCCCCCCCSCCO | inactive | – |
| C=CCCCCCCCCCCCCCCCC | – | 4.34% [at 6.97 µM] (inactive) |
| C=C(C)C(=O)OCCOC(=O)CC(C)=O | inactive | – |
| COCC(O)CO (stereo not given) | inactive | – |
| CCC(=O)Oc1ccc(/C(CC)=C(\CC)c2ccc(OC(=O)CC)cc2)cc1 | inactive | – |
| CO[C@@]12[C@H](COC(N)=O)C3=C(C(=O)C(C)=C(N)C3=O)N1C[C@@H]1N[C@@H]12 | inactive | – |
| CC(N)CN (stereo not given) | inactive | – |
| COc1ccccc1N=Nc1c(S(=O)(=O)O)cc2cc(S(=O)(=O)O)cc(NC(C)=O)c2c1O | inactive | – |
| O=C(O)c1cccnc1C(=O)O | inactive | – |

| SMILES | outcome | viability change, negative = cytotoxic |
| --- | --- | --- |
| CNC(=O)N(c1ccccc1)c1ccccc1 | inactive | – |
| COc1ccc([C@@H]2Sc3ccccc3NC(=O)[C@@H]2O)cc1 | inactive | – |
| CC1=C(C=O)C(C)(C)CCC1 | inactive | – |
| CC(C)C(OC(=O)c1ccccc1)C(C)(C)COC(=O)c1ccccc1 (stereo not given) | inactive | – |
| c1cc[c]([Bi]([c]2ccccc2)[c]2ccccc2)cc1 | inactive | – |
| CC1(C)C(=O)N(Br)C(=O)N1Cl | inactive | – |
| Cc1nc2ccccn2c(=O)c1CCN1CCC(C(=O)c2ccc(F)cc2)CC1 | inactive | – |
| CCOCCn1c(C2CCN(CCc3ccc(C(C)(C)C(=O)O)cc3)CC2)nc2ccccc21 | inactive | – |
| O=C(O)C(Cc1cc(I)c(O)c(I)c1)c1ccccc1 (stereo not given) | inactive | – |
| COCCOC | inactive | – |
| O=C(CS)OCCOC(=O)CS | inactive | – |
| CN1CCN(c2c(F)cc3c(=O)c(C(=O)O)cn4c3c2OCN4C)CC1 | – | 12.5% [at 15.8 µM] (inactive) |
| Cc1ccc(Nc2nccc(N(C)c3ccc4c(C)n(C)nc4c3)n2)cc1S(N)(=O)=O | inactive | – |
| CC(=O)N(c1onc(C)c1C)S(=O)(=O)c1ccc(N)cc1 | inactive | – |
| CC(C)CCCCCOC(=O)CCCCC(=O)OCCCCCC(C)C | inactive | – |
| Nc1ccc(C(=O)OCCCOC(=O)c2ccc(N)cc2)cc1 | inactive | – |
| Nc1nc(Cl)nc2c1ncn2[C@@H]1O[C@H](CO)[C@@H](O)[C@@H]1F | inactive | – |
| NCC1CCCC(CN)C1 (stereo not given) | inactive | – |
| CO[C@H]1O[C@H](CO)[C@@H](O)[C@H](O)[C@H]1O | inactive | – |
| N#C/C(=C1\SCC(c2ccccc2Cl)S1)n1ccnc1 (stereo not given) | inactive | – |
